# PubChem BioAssay (NCATS)
# Records with an inconclusive call do not appear. The source made the active and inactive calls. Unless noted, calls come from the whole dose curve; as a rule, active = well fitted curve in the direction sought with a large enough effect; inconclusive = small, poorly fitted or top-dose-only effect, or another doubt; inactive = no such curve, though single readings can be large; an effect the other way counts as inactive or inconclusive.
# Experiments:
# [1] = test system: Zika virus NS2B-NS3 protease (unlinked complex); test: Primary screen GU Rhodamine qHTS for Zika virus inhibitors: Unlinked NS2B-NS3 protease assay (AID 1347159); note: nearly all actives have a fitted effect of over 60% in size; note: potency is the fitted concentration of half-maximal effect; for activity change, negative = inhibition: % is set by controls: 0 for no effect and ±100 for the full control effect
# Summary of the method: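 Compounds, tested up to 114 microM, were incubated for 15 minutes with 25 nM unlinked NS2B-NS3 protease at pH 8.0. Cleavage of 1.5 microM Rhodamine110 substrate was then followed by fluorescence for 15 minutes.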
# [2] = qHTS drug screen for cell cycle checkpoint inhibitors in PARPi-resistant BRCA-mutant ovarian cancer cell lines. (AID 1963452; calls by dose curve); details: PEO1/OlaR viability, CellTiter-Glo luminescence, 96 h, stronger effect = lower value
# Summary of the method: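 PEO1, PEO4 and PEO1/OlaR ovarian cancer cells, 600 per well, exposed 96 h at 37C to a dilution series. Viability read by CellTiter-Glo luminescence, normalized to DMSO and empty wells; activity summarized as Z-AUC.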
# [3] = test system: HaCat; test: Cytotoxic Profiling of Annotated Libraries Using Quantitative High-Throughput Screening (AID 1296008); details: Five cell lines viability, CellTiter-Glo ATP luminescence, 48-72 h; max response: stronger effect = lower value; note: nearly all actives have a fitted effect of over 60% in size; note: potency is the fitted concentration of half-maximal effect; for max response: % is set by controls: 0 for no effect and ±100 for the full control effect
# Summary of the method: (§1)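 Cytotoxicity was measured as CellTiter-Glo ATP luminescence, read after 10 min at room temperature. Compound treatment of the cells lasted 48 or 72 hr at 37 degrees Celsius in a qHTS format.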
# [4] = qHTS assay to identify inhibitors of the type 1 interferon - major histocompatibility complex class I in skeletal muscle: Counter screen cell viability and HiBit confirmation (AID 1347412); details: iHSKM muscle cells + IFN-b, HiBiT or CellTiter-Glo, 24 h, at 45.9 µM (top of the series); note: % is set by controls: 0 for no effect and ±100 for the full control effect; nearly all actives have a fitted effect of over 60% in size
# Summary of the method: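 Luminescence read-out: Nano-Glo HiBiT lytic signal from C-terminally HiBiT-tagged HLA-B in CRISPR-edited human myoblasts, plus CellTiter Glo ATP as viability counter screen. IFN-beta 4.0 ng/ml; 24 hrs treatment at 37 C, 5% CO2.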
# [5] = biological target: Cytochrome P450 2D6 (Homo sapiens) (UniProt P10635); test: Cytochrome P450 family 2 subfamily D member 6 (CYP2D6) small molecule antagonists: luciferase biochemical (cell-free) qHTS assay (AID 1645840; active = well fitted curve in the direction sought with a large enough effect in the repeat runs; an effect the other way counts as inactive or inconclusive; note: potency is the fitted concentration of half-maximal effect; nearly all actives have a fitted effect of over 55% in size)
# Summary of the method: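 P450-Glo luminescent screen: recombinant CYP2D6 enzyme–proluciferin substrate mix preincubated with compound 10 min at room temperature, then NADPH regeneration added for 1 h at room temperature. Detection reagent added for 20 min; luciferin light read as relative luminescence units.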
# [6] = biological target: Catechol O-methyltransferase (Homo sapiens) (UniProt P21964); test: Confirmatory Screen for Target Class Profiling of Small Molecule Inhibitors of Methyltransferases (AID 1745852); details: MTase-Glo luminescence, SAH detection, recombinant enzyme; measured here: COMT max response; stronger effect = lower value; for activity change, negative = inhibition: % is set by controls: 0 for no effect and ±100 for the full control effect
# [7] = biological target: Guanidinoacetate N-methyltransferase (Homo sapiens) (UniProt Q14353); test: as above; details: activity change, negative = inhibition: at 57.3 µM (top of the series) unless noted
# [8] = biological target: Nicotinamide N-methyltransferase (Homo sapiens) (UniProt P40261); test: as above; details: MTase-Glo luminescence, SAH detection, recombinant enzyme; measured here: NNMT max response; stronger effect = lower value
# [9] = biological target: Phenylethanolamine N-methyltransferase (Homo sapiens) (UniProt P11086); test: as above; details: MTase-Glo luminescence, SAH detection, recombinant enzyme; measured here: PNMT max response; stronger effect = lower value
# [10] = test system: NIH3T3; test: Cytotoxic Profiling of Annotated Libraries Using Quantitative High-Throughput Screening (AID 1296008); details: Five cell lines viability, CellTiter-Glo ATP luminescence, 48-72 h; max response: stronger effect = lower value; note: nearly all actives have a fitted effect of over 60% in size; note: potency is the fitted concentration of half-maximal effect; for max response: % is set by controls: 0 for no effect and ±100 for the full control effect
# Summary of the method: as §1
# [11] = test system: PA-1; test: Primary qHTS to identify gynecologic anti-cancer compounds using libraries of approved drugs and bioactive compounds (AID 1345084); details: Gynecologic cancer cell panel viability, ATPlite luminescence, 48 h; series mostly up to 57.5 µM; note: nearly all actives have a fitted effect of over 55% in size; note: potency is the fitted concentration of half-maximal effect
# Summary of the method: (§2)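 Five-concentration response, 48 h; readout is ATP-driven luciferase luminescence.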
# [12] = qHTS to identify inhibitors of the type 1 interferon - major histocompatibility complex class I in skeletal muscle: primary screen against the NCATS Mechanism Interrogation Plate v5.0 (MIPE) Libary (AID 1347411);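 note: plate controls were vehicle for no effect and reference inhibitor for full effect; nearly all actives have a fitted effect of over 65% in size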
# Summary of the method: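 Immortalized human C25cl48 myoblasts with HiBit knocked into endogenous HLA-B*08:01 were stimulated with 4.0 ng/ml IFN-beta and exposed to compounds (11-point 1:3 titration, top 46 uM final) for 24 hrs at 37 C; HiBiT lytic luminescence measured.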
# [13] = test system: SKOV3; test: Primary qHTS to identify gynecologic anti-cancer compounds using libraries of approved drugs and bioactive compounds (AID 1345084); details: Gynecologic cancer cell panel viability, ATPlite luminescence, 48 h; series mostly up to 57.5 µM; note: nearly all actives have a fitted effect of over 55% in size; note: potency is the fitted concentration of half-maximal effect
# Summary of the method: as §2
# [14] = biological target: Cytochrome P450 2C9 (Homo sapiens) (UniProt P11712); test: Cytochrome P450 family 2 subfamily C member 9 (CYP2C9) small molecule antagonists: luciferase biochemical (cell-free) qHTS assay (AID 1645842; active = well fitted curve in the direction sought with a large enough effect in the repeat runs; an effect the other way counts as inactive or inconclusive; note: potency is the fitted concentration of half-maximal effect; nearly all actives have a fitted effect of over 55% in size)
# Summary of the method: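 Luminescence, after 20 min with luciferin detection reagent, reflected CYP2C9 turnover during a 1 h NADPH-driven reaction at 37C. Enzyme-substrate mix contained 0.4% bovine serum albumin and was preincubated with compound 10 min at room temperature.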
# [15] = Confirmatory screen NINDS Rhodamine qHTS for Zika virus inhibitors (AID 1347161)
# Summary of the method: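 Single-chain NS2B-NS3 protease, 25 nM, pH 8.0; compounds preincubated 15 min. Activity: Rhodamine110 release from 1.5 microM substrate over 15 min, room temperature, data fitted to 4-parameter Hill.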
# [16] = Tertiary RLuc qRT-PCR qHTS assay for Zika virus inhibitors (AID 1347169)
# Summary of the method: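 Vero, 1,000 cells/well, o/n 37 C; cpd pinned in DMSO; ZIKV-RLuc Cambodian, MOI 1-2, 48-72 h 37 C; live-cell RLuc substrate, lum read at 1-1.5 h.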
# [17] = P-glycoprotein substrates identified in KB-8-5-11 adenocarcinoma cell line, qHTS therapeutic library screen (AID 1346987); note: nearly all actives have a fitted effect of over 65% in size
# Summary of the method: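 KB-8-5-11: colchicine-selected sub-line of KB-3-1 over-expressing P-gp; assay medium lacked colchicine. 72 h drug exposure at 37 degree C, CellTiter-Glo.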
# [18] = Drug repurposing screens with cells derived from glioblastoma tumor samples (AID 1345199); details: GBM patient neurospheres viability, ATP luminescence, 48 h; at 91.6 µM (top of the series); tumour line D; note: % is set by controls: 0 for no effect and ±100 for the full control effect; nearly all actives have a fitted effect of over 40% in size
# Summary of the method: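 Four patient lines of CD133+ GBM neurospheres were screened at several concentrations; hits were retested in those lines plus three slower-growing GBM lines, using 48-hour treatment and ATP-based viability.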
# [19] = measured here: PEO1 parental Z-AUC
# Chain of Cytochrome P450 2C9 (Homo sapiens) (P11712 whole entry, looked up): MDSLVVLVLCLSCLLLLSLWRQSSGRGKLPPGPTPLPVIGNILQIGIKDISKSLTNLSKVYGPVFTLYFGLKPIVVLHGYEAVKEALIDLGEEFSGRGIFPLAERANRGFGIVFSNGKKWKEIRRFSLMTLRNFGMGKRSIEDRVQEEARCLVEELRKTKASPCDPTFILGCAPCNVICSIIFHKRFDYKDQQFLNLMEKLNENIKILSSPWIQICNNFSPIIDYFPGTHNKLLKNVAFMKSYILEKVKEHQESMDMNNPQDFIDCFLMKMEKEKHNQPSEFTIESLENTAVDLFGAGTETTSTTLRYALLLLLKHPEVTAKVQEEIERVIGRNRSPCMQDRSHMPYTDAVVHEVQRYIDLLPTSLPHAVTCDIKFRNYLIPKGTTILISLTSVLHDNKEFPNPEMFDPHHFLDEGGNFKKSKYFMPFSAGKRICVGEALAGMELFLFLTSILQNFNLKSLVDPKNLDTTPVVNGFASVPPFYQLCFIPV
# Chain of Phenylethanolamine N-methyltransferase (Homo sapiens) (P11086 whole entry, looked up): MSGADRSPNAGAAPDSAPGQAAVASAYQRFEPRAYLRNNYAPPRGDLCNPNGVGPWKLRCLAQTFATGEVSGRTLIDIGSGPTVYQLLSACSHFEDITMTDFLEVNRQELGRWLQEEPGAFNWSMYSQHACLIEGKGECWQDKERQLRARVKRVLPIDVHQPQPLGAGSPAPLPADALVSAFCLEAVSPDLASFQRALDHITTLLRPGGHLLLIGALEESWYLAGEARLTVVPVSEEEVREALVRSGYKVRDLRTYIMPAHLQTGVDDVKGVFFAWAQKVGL
# Chain of Catechol O-methyltransferase (Homo sapiens) (P21964 whole entry, looked up): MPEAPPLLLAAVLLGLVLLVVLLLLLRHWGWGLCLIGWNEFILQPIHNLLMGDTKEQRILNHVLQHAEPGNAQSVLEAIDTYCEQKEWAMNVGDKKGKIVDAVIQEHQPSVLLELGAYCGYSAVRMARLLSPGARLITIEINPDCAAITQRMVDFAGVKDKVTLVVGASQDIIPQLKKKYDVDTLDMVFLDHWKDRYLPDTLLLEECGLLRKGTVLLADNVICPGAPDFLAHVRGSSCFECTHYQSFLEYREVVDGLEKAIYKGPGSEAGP
# Chain of Nicotinamide N-methyltransferase (Homo sapiens) (P40261 whole entry, looked up): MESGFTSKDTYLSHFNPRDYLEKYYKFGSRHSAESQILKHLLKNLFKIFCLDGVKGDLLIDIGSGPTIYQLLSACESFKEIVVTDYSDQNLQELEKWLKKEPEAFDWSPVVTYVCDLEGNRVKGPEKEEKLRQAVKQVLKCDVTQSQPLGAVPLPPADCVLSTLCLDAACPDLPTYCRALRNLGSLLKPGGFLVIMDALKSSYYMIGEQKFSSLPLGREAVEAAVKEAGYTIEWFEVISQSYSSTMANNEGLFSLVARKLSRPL
# Chain of Cytochrome P450 2D6 (Homo sapiens) (P10635 whole entry, looked up): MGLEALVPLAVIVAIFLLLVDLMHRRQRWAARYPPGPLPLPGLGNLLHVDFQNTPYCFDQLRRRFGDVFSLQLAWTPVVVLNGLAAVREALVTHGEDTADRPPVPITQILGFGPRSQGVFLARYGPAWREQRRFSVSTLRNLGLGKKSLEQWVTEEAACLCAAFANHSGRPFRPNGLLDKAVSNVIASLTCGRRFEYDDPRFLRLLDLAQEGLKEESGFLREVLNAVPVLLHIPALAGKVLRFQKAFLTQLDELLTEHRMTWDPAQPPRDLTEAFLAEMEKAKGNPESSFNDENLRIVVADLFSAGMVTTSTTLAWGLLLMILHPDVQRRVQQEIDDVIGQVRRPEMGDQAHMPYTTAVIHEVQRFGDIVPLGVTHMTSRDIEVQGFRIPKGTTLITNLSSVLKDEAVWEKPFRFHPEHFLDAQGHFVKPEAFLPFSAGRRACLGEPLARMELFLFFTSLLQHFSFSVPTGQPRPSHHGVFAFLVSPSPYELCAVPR
structure (smiles),measurement,setting,value
Oc1ccc(Nc2nc(-c3ccc(Cl)cc3)cs2)cc1,Potency,[1],inactive
same,Z-AUC,[2],-0.146 (inactive)
same,Z-AUC,[2]; [19],0.0588
same,Z-AUC,[2]; measured here: PEO4 Z-AUC,0.0633
same,max response,[3],-8.45% (inactive)
same,"activity change, negative = inhibition",[4]; HiBiT,-38.1% (inactive)
same,"activity change, negative = inhibition",[4]; Viability,7.19% (inactive)
Nc1nc(NCC2CCC(CNS(=O)(=O)c3cccc4ccccc34)CC2)nc2ccccc12 (centres undefined),Potency,[1],inactive
same,Potency,[5],3.38 µM (active)
same,activity,[6],-12.1%
same,"activity change, negative = inhibition",[7],-4.41%
same,activity,[8],-26.1%
same,activity,[9],-28.4%
same,Potency,[10],20.6 µM (active)
same,Potency,[11],inactive
O=c1c(-n2ccnn2)c[nH]n1-c1cc(N2CCOCC2)ncn1,Z-AUC,[2],1.14 (inactive)
same,Z-AUC,[2]; [19],0.854
same,Z-AUC,[2]; measured here: PEO4 Z-AUC,1.55
same,Potency,[3],1.86 µM (active)
same,"activity change, negative = inhibition",[4]; HiBiT,-24.7% (inactive)
same,"activity change, negative = inhibition",[4]; Viability,-14.1% (inactive)
N#C[C@@H]1C[C@@H]2C[C@@H]2N1C(=O)[C@@H](N)C12CC3CC(CC(O)(C3)C1)C2,Potency,[1],inactive
same,Potency,[12],inactive
same,Z-AUC,[2],-0.557 (inactive)
same,Z-AUC,[2]; [19],0.593
same,Z-AUC,[2]; measured here: PEO4 Z-AUC,-0.565
same,Potency,[11],inactive
same,Potency,[13],inactive
CCS(=O)(=O)N(Cc1cccnc1)c1cccc(-c2ccc(C#N)cc2)c1,Potency,[1],inactive
same,Potency,[14],9.52 µM (active)
same,max response,[10],-19.5% (inactive)
same,Potency,[11],inactive
CN(CC(=O)N(Cc1ccc(C2CCCCC2)cc1)c1ccc(C(=O)O)cc1)S(=O)(=O)c1c(F)c(F)c(F)c(F)c1F,Potency,[1],2.51 µM (active)
same,Potency,[15],2.78 µM (active)
same,Potency,[16],7.39 µM (active)
same,Potency,[14],16.9 µM (active)
same,Potency,[10],6.51 µM (active)
same,Potency,[13],31.6 µM (active)
C=C1C(=O)O[C@@H]2CC(C)=C([C@@H](C)CCCO)[C@@H](OC(=O)C(C)C)[C@H]12,activity,[6],-63.9%
same,"activity change, negative = inhibition",[7],0%
same,activity,[8],-0.804%
same,activity,[9],1.36%
same,max response,[10],-12.2% (inactive)
C=C1[C@@H](C)[C@H]2[C@H](Cc3c[nH]c4ccccc34)NC(=O)[C@]23C(=O)/C=C/C(=O)[C@H](O)/C(C)=C\[C@@H](C)C/C=C/[C@H]3[C@@H]1O,Potency,[17],inactive
same,Potency,[1],inactive
same,Potency,[10],3.55 µM (active)
same,Potency,[11],inactive
CCCCC(=O)N(Cc1ccc(-c2ccccc2-c2nn[nH]n2)cc1)C(C(=O)O)C(C)C (centres undefined),Potency,[11],inactive
CC(=O)Nc1ccc(C(=O)Nc2ccccc2N)cc1,Z-AUC,[2],-0.302 (inactive)
same,Z-AUC,[2]; [19],-0.636
same,Z-AUC,[2]; measured here: PEO4 Z-AUC,-0.146
same,Potency,[11],7.08 µM (active)
CCCCc1nc(C)c(CC(=S)N(C)C)c(=O)n1Cc1ccc(-c2ccccc2-c2nn[nH]n2)cc1,Potency,[14],9.52 µM (active)
same,Potency,[11],inactive
CCCCc1nc(Cl)c(CO)n1Cc1ccc(-c2ccccc2-c2nnn[nH]2)cc1,Potency,[11],inactive
same,Potency,[13],inactive
Nc1ccc(N)c([N+](=O)[O-])c1,Potency,[11],inactive
same,Potency,[13],inactive
same,"activity, negative = cell killing",[18],-23.5% (inactive)
